Laboratory results from PubChem BioAssay AID2240 (Broad Institute, 2010).
Out of some 37,000 compounds screened, about 100 (0.27%) were called active. The list comes from a sample in which actives are over-represented; it also holds similar structures and randomly drawn compounds. Unmarked numbers belong to inactive results. No stated cut-off is given here; in the data, active means inhibition above about 85%; inconclusive means no clear call, values can overlap the other calls; inactive means below about 68%.

Test: blocks MITF activity, primary screen, MITF inhibitor project, cell-based, luminescence (AID 2240);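 further: human melanocyte line stably carrying TRPM1 promoter luciferase reporter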
Conditions: TRPM1 promoter luciferase, 24 h, hits give high values, concentration not given here

Row | SMILES | inhibition [%]
1 | COc1ccccc1NC(=O)C1=C(C)Nc2nnnn2C1c1ccccc1OCc1ccccc1 (centres undefined) | 41.2
2 | C[C@H](CO)N1C[C@H](C)[C@H](CN(C)CC2CCCCC2)Oc2ccc(NC(=O)C3CCCCC3)cc2C1=O | -9.78
3 | CC(=O)Nc1nc2ccccc2s1 | -10.3
4 | Cc1cc2oc(C(=O)Nc3sc4c(c3C(=O)NCc3ccco3)CCC4)c(C)c2cc1C | 0.363
5 | CC(C)NC(=O)Nc1ccc2c(c1)C(=O)N([C@@H](C)CO)C[C@H](C)[C@H](CN(C)S(=O)(=O)c1cccs1)O2 | -11.3
6 | Cc1scc(C(=O)NCCc2ccc(S(N)(=O)=O)cc2)c1-c1ccccc1 | 5.94
7 | Cc1ccc(C)c(NC(=O)CCC(=O)O)c1 | -5.62
8 | C[C@@H]1CCCCO[C@@H](CN(C)C(=O)CCC(F)(F)F)[C@@H](C)CN([C@H](C)CO)C(=O)c2cc(NC(=O)Nc3ccccc3)ccc2O1 | -11.3
9 | COc1ccc(NC(=O)Nc2ccc3c(c2)CC(=O)N([C@@H](C)CO)C[C@H](C)[C@@H](CN(C)Cc2ccc4c(c2)OCO4)O3)cc1 | -13.4
10 | O=C(c1nc2ncccn2n1)N(Cc1ccccc1)Cc1ccccc1 | 3.11
11 | C[C@@H]1CN([C@@H](C)CO)C(=O)c2cc(NC(=O)CCN3CCOCC3)ccc2O[C@@H]1CN(C)S(=O)(=O)c1ccccc1 | -5.16
12 | COc1ccc(NC(=O)N(C)C[C@H]2Oc3ccc(NS(=O)(=O)c4cccs4)cc3C(=O)N([C@@H](C)CO)C[C@H]2C)cc1 | -5.79
13 | Cc1ccc(-n2c(SCC(=O)Nc3cccc(C)c3C)nc3ccccc3c2=O)cc1 | 14.3
14 | COc1ccc(NC(=O)CSC2CC(=O)N(c3ccc(F)cc3)C2=O)cc1 (centres undefined) | -4.35
15 | C[C@@H]1CN([C@@H](C)CO)C(=O)Cc2cc(NC(=O)Cc3ccccc3)ccc2O[C@@H]1CN(C)Cc1ccc(Oc2ccccc2)cc1 | 41.7
16 | C[C@H]1CN([C@@H](C)CO)C(=O)c2cc(NC(=O)NC3CCCCC3)ccc2O[C@@H]1CN(C)C(=O)Nc1cccc2ccccc12 | 10.4
17 | COc1ccc(C)cc1S(=O)(=O)N(C)CC(=O)Nc1ccc(Br)cc1F | 8.55
18 | COc1ccc(C)cc1S(=O)(=O)N1CCCC(C(=O)Nc2ccccc2C(F)(F)F)C1 (centres undefined) | 4.41
19 | Cc1cccc(C)c1NC(=O)C(C)N(c1ccc(Cl)cc1)S(C)(=O)=O (centres undefined) | -20.7
20 | CC(=O)c1c(C)nn(CC(O)COc2ccc3cc(Br)ccc3c2)c1C (centres undefined) | 50.6
21 | C[C@@H]1CN([C@@H](C)CO)C(=O)c2cc(NC(=O)Nc3ccccc3)ccc2O[C@H]1CN(C)C(=O)Nc1ccc(F)cc1 | 3.76
22 | C[C@H]1CN([C@@H](C)CO)C(=O)c2cc(NC(=O)Cn3cnnn3)ccc2O[C@@H]1CN(C)C(=O)Nc1ccccc1 | 5.69
23 | CC(C)NC(=O)Nc1ccc2c(c1)C(=O)N([C@H](C)CO)C[C@H](C)[C@@H](CN(C)CC1CCCCC1)OCCCC[C@@H](C)O2 | 0.663
24 | Cc1cc(C)c(C)c(Oc2coc3cc(OCC(=O)Nc4ccccc4Cl)ccc3c2=O)c1 | -3.54
25 | CS(=O)(=O)N(CC(=O)Nc1ccc(Br)cc1)c1cc(Cl)c(Cl)cc1Cl | -6.97

Row | SMILES | inhibition [%]
26 | NC(=S)c1cnn2c(C(F)(F)F)cc(C(F)(F)F)nc12 | 6.61
27 | C[C@@H]1CN([C@H](C)CO)C(=O)c2cc(NS(=O)(=O)c3cccs3)ccc2O[C@@H]1CN(C)Cc1ccc(C(F)(F)F)cc1 | -1.87
28 | C[C@H]1CN([C@@H](C)CO)C(=O)Cc2cc(NC(=O)NC3CCCCC3)ccc2O[C@@H]1CN(C)Cc1ccc(Oc2ccccc2)cc1 | 33.3
29 | COc1cc(S(=O)(=O)NCCN2CCOCC2)ccc1Br | 1.46
30 | Cc1cc(C)c2c(c1)CC(C)(C)c1[nH]c(-c3ccccc3)nc1-2 | 12.3
31 | COc1ccc(C)cc1NC(=O)CSc1nc(SC)ns1 | 32.4
32 | C/C=C(/C)C(=O)O[C@H]1CC(C)(C)C[C@H]2C3=CCC4[C@@]5(C)CC[C@H](O[C@@H]6O[C@H](C(=O)O)[C@@H](O[C@@H]7O[C@H](CO)[C@H](O)[C@H](O)[C@H]7O[C@@H]7O[C@H](CO)[C@@H](O)[C@H](O)[C@H]7O)[C@H](O)[C@H]6O[C@@H]6O[C@@H](C)[C@H](O)[C@@H](O)[C@H]6O)C(C)(C)C5CC[C@@]4(C)[C@]3(C)[C@@H](OC(C)=O)[C@@H](O)[C@@]12COC(C)=O (some centres undefined) | 50.5
33 | Cc1ccc(-n2c(SCC(=O)Nc3ccccc3F)nnc2-c2ccccc2)cc1C | 10.1
34 | C[C@H](CO)N1C[C@H](C)[C@H](CN(C)C(=O)Nc2ccccc2)Oc2c(NC(=O)Nc3ccc(C(F)(F)F)cc3)cccc2C1=O | 21.9
35 | C[C@@H]1CN([C@H](C)CO)C(=O)c2cc(NC(=O)Nc3ccccc3)ccc2O[C@@H]1CN(C)Cc1ccc(Cl)c(Cl)c1 | 34.3
36 | O=C(CSc1nc2c(c(C(F)(F)F)n1)CCCC2)N1c2ccccc2Sc2ccccc21 | 11
37 | C[C@@H]1CN([C@@H](C)CO)C(=O)c2cc(NS(=O)(=O)c3ccc(F)cc3)ccc2O[C@@H]1CN(C)C(=O)NC1CCCCC1 | 1.15
38 | O=C(O)c1cccc(S(=O)(=O)Nc2ccc(O)cc2Sc2nc3ccccc3s2)c1 | 7.04
39 | COC(=O)c1scc(S(=O)(=O)C(C)(C)C)c1-n1cccc1 | 3.33
40 | CCc1ccccc1NC(=O)Cn1cnc2scc(-c3ccc(OC)cc3)c2c1=O | 27.3
41 | O=C(CN1CCOCC1)Nc1sc2c(c1C(=O)Nc1ccc(Br)cc1)CCC2 | 53
42 | O=C(CCn1nc(-c2ccccc2)c2ccccc2c1=O)Nc1cccc(Br)c1 | 6.27
43 | O=C1c2ccccc2S(=O)c2ccccc2S(=O)(=O)N1Cc1ccccc1 (centres undefined) | 46.6
44 | CCc1cc2c(=O)n(-c3ccccc3)c(SCC(=O)O)nc2s1 | -1.73
45 | C=C1C[C@@]23CC[C@@H]4[C@](C)(CO)CCC[C@@]4(C)[C@@H]2CC[C@@H]1C3 | -32.7
46 | COC(=O)c1c(-c2cccnc2)csc1NC(=O)c1cc(-c2ccc(C)o2)nc2ccccc12 | -34.4
47 | O=C(CN1C(=O)COc2ccc(Cl)cc21)Nc1ccc(N2CCOCC2)cc1 | -7.45
48 | Cc1cc(C(=O)Nc2cccc3c2O[C@@H](CN(C)C(=O)Nc2ccc(F)cc2)[C@H](C)CN([C@@H](C)CO)C3=O)n(C)n1 | -3.61
49 | C[C@@H]1CCCCO[C@H](CN(C)Cc2ccc(Cl)c(Cl)c2)[C@@H](C)CN([C@H](C)CO)C(=O)c2cc(NS(=O)(=O)c3cn(C)cn3)ccc2O1 | -5.53
